Test results as given in PubChem BioAssay (NCATS).
Where “and” joins values, the source holds several entries; their conditions need not be identical. Equal entries are not always repeated. Results filed as inconclusive are left out. Calls of active or inactive are those of the source. Unless noted, calls come from the whole dose curve; as a rule, active = well fitted curve in the direction sought with a large enough effect; inconclusive = small, poorly fitted or top-dose-only effect, or another doubt; inactive = no such curve, though single readings can be large; an effect the other way counts as inactive or inconclusive.

How the values were obtained:
[1] = Cell Viability - MRC5 (AID 434; calls by dose curve;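 note: potency is the fitted concentration of half-maximal effect; cells exposed to compound for 40 hours at 37 °C; potency reflects cytotoxicity seen as loss of intracellular ATP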); conditions: MRC5 lung fibroblast viability, qHTS
How it was run: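 AC50 values come from Hill-equation fits of intracellular ATP loss, measured by CellTiter-Glo luminescence. Normal lung fibroblasts (MRC5) had 40 hr compound treatment at 37 C, normalized between DMSO and 100 uM tamoxifen.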

[2] = Cell Viability - HUV-EC-C (AID 542); conditions: HUV-EC-C endothelial cell viability, qHTS; series mostly up to 92.2 µM;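 note: cells exposed to compound for 40 hours; % is set by controls: 0 for no effect and ±100 for the full control effect; nearly all actives have a fitted effect of over 35% in size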
How it was run: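 Cells were seeded at 1000 per well and incubated 5 hr at 37 °C before compound addition. After 40 hr at 37 °C, CellTiter-Glo reagent was added for 20 min and luminescence read. AC50 values came from Hill-equation modelling.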

[3] = Cellular Toxicity (caspase-3) HepG2 (AID 654); conditions: HepG2 caspase-3 activation, luminescence; series mostly up to 92.2 µM;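 note: cells exposed to compound for 16 hours before reading; 0% = DMSO alone and 100% = caspase signal from 100 µM tamoxifen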
How it was run: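 Caspase 3/7 activation in HepG2 is measured as rising luminescence after a 16 hr treatment at 37 °C. Values are scaled between DMSO basal and 100 uM tamoxifen, and AC50 is fitted with the Hill equation.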

[4] = Cellular Toxicity (caspase-3) HUV-EC-C (AID 656); conditions: HUV-EC-C cells, caspase-3 activation (apoptosis); series mostly up to 92.2 µM
How it was run: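 HUV-EC-C endothelial cells, 1000/well, were pre-incubated 5 hr at 37°C, then exposed to compounds for 16 hr at 37°C. Caspase-Glo 3/7 luminescence was read after 20 min at room temperature. AC50 came from Hill fits, normalized to DMSO and 100 uM tamoxifen.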

[5] = Cellular Toxicity (caspase-3) SHSY5Y (AID 657); conditions: SH-SY5Y caspase-3 activation; series mostly up to 91.7 µM
How it was run: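 SH-SY5Y human neuroblastoma cells (1500/well) were treated with compounds for 16 h at 37 °C, then Caspase-Glo 3/7 luminescence was read after 1 h at room temperature. Data normalized to DMSO and 10 uM staurosporine; AC50 from Hill fits.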

[6] = Cellular Toxicity (caspase-3) MRC-5 (AID 659); conditions: MRC-5 cells, luminescence, normalized: DMSO 0%, 10 µM staurosporine 100%; series mostly up to 91.7 µM
How it was run: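 Luminescent Caspase-Glo 3/7 read-out (1 h, room temperature) after a 16 h, 37 °C compound exposure of MRC-5 lung fibroblasts at 1500 cells/well. Concentration-response AC50 from Hill equation; 0% DMSO, 100% 10 uM staurosporine.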

[7] = Cellular Toxicity (caspase-3) Mesangial (AID 660); conditions: mesangial cells, normalized: DMSO 0%, 100 µM tamoxifen 100%; series mostly up to 91.7 µM;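 note: combined caspase 3 and 7 activity read by Caspase-Glo luminescence; cells exposed to compound for 16 h before the caspase read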
How it was run: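 Seed cells derived from normal human renal glomeruli, incubate 5 h, add compounds across concentrations and incubate 16 h at 37 °C. Caspase 3/7 activation is then quantified by luciferase light, with AC50 derived by Hill modeling.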

[8] = Cellular Toxicity (caspase-3) SK-N-SH (AID 661); conditions: SK-N-SH caspase-3 activation, qHTS, DMSO as zero, staurosporine as full; series mostly up to 91.7 µM
How it was run: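 Cells were seeded and incubated 5 hr at 37 °C, dosed with compound over a concentration range for 16 hr, then given Caspase-Glo 3/7 reagent for 1 hr at room temperature before luminescence reading.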

[9] = Cellular Toxicity (caspase-3) H-4-II-E (AID 663); conditions: H-4-II-E rat hepatoma; Potency: caspase-3 activation; series mostly up to 92.2 µM
How it was run: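 Caspase 3/7 activation measured by luminescent aminoluciferin substrate cleavage after 16 hr compound treatment of H-4-II-E cells in complete medium. Increase normalized between DMSO (basal) and 100 uM tamoxifen (100%); Hill-equation AC50 from concentration-response.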

[10] = Cellular Toxicity (caspase-3) N2a (AID 665); conditions: N2a cells, luminescence, normalized: DMSO 0%, 10 µM staurosporine 100%; series mostly up to 92.2 µM;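 note: compound exposure lasted 16 h at 37 °C before readout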
How it was run: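 Caspase-3/7 activation, measured as increased luminescence from aminoluciferin release, is quantified in mouse N2a cells exposed to compounds for 16 h. Values are normalized to DMSO and 10 uM staurosporine, with AC50 derived by Hill modelling.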

[11] = Cellular Toxicity (caspase-3) NIH 3T3 (AID 666); conditions: NIH 3T3 caspase-3 activation, apoptosis/toxicity, 0% DMSO, 100% is 100 µM tamoxifen; series mostly up to 92.2 µM;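 note: 0% = DMSO basal and 100% = 100 µM tamoxifen stimulation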
How it was run: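 Cells were plated at 1000 per well and incubated 5 hr at 37°C, then compound was added for 16 hr. Caspase-Glo 3/7 reagent followed for 20 min at room temperature before luminescence was read.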

[12] = Cellular Toxicity (caspase-3) Renal Proximal Tubule (AID 667); conditions: renal proximal tubule cells, primary cells freshly taken from rat; Potency: caspase-3 activation; series mostly up to 91.7 µM;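 note: cells exposed to compound for 16 hours at 37 °C before detection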
How it was run: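 Primary rat proximal tubule cells, 1000/well, 5 h plating at 37 °C, then compound 16 h at 37 °C. Caspase-Glo 3/7 reagent, 1 h RT, luminescence. Normalized to DMSO (basal) and 10 uM staurosporine (100%); Hill-fit AC50.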

[13] = MultiTox-Fluor Cytotoxicity Assay - LYMP1-001 - Dead Cells (AID 946); conditions: LYMP1-001 lymphoblastoid cells, dead-cell protease fluorescence; series mostly up to 92.2 µM;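 note: 0% = DMSO and 100% = tetraoctylammonium bromide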
How it was run: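 In this qHTS, 15 uM tetraoctylammonium bromide defined 100% and DMSO defined basal activity. Lymphoblastoid cells (LYMP1-001, 2500 per well) received compound for 16 hr at 37 C before a fluorogenic dead-cell substrate readout at 485/520 nm.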

[14] = MultiTox-Fluor Cytotoxicity Assay - LYMP1-003 - Dead Cells (AID 961); conditions: LYMP1-003 lymphoblastoid cells, dead-cell protease fluorescence; series mostly up to 92.2 µM;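 note: 0% = DMSO and 100% = tetraoctylammonium bromide; nearly all actives have a fitted effect of over 70% in size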
How it was run: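 Acute toxicity is scored as increased dead-cell protease activity in human lymphoblastoid LYMP1-003 cells after 16 h compound exposure in complete culture medium. Activity is normalized to DMSO basal and 15 uM tetraoctylammonium bromide as full response.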

[15] = MultiTox-Fluor Cytotoxicity Assay - LYMP1-003 - Live Cells (AID 962); conditions: LYMP1-003 lymphoblastoid cells, MultiTox-Fluor live-cell protease fluorescence; series mostly up to 92.2 µM;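 note: 0% = DMSO only and full loss = 92 µM tetraoctylammonium bromide; cytotoxic hits lower the live-cell protease signal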
How it was run: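 Acute cytotoxicity is scored as a drop in live-cell protease activity in human lymphoblastoid LYMP1-003 cells after 16 hr compound exposure at 37 C. AC50 values come from Hill-equation modelling of concentration-response data.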

[16] = Cell Viability - LYMP1-003 - Assay at 24 hr (AID 963); conditions: LYMP1-003 lymphoblastoid cell viability; series mostly up to 92.2 µM;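 note: plate controls were DMSO only for no effect and tetraoctylammonium bromide positive control for full effect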
How it was run: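 Cytotoxicity is scored as a concentration-dependent fall in ATP-linked luciferase signal in human lymphoblastoid LYMP1-003 cells treated 24 hr at 37 C in complete culture medium.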

[17] = qHTS Assay for Identification of Small Molecule Inducers of Hypoxia Response (AID 2120; active = well fitted curve in the direction sought with a large enough effect in the signal ratio, with a control signal flat, not every such curve was filed as active; the % refers to the signal ratio; note: 0% is about no effect); conditions: hypoxia response reporter cells, beta-lactamase ratio readout; series mostly up to 104 µM
How it was run: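 Cell-based qHTS for reporter induction: hypoxia response element controlled beta-lactamase in ME-180 cells. Compounds incubated 17 h at 37 degrees C; activity from blue/green (460/530 nm) ratio, inducers ranked by AC50.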

[18] = biological target: Peroxisome proliferator-activated receptor alpha (Homo sapiens) (UniProt Q07869); assay: qHTS assay for small molecule agonists of the peroxisome proliferator-activated receptor alpha (PPARalpha) signaling pathway (AID 651778); conditions: PathHunter PPARalpha complementation, chemiluminescence, 6 h; max response: stronger effect = higher value; note: % of control where 0% means no effect
How it was run: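 Chemiluminescence from complemented enzyme reported PPARalpha activation in cells after 6 hr of compound treatment at 37 C. The detection reagent was incubated for 60 min at room temperature, and compounds were scored as agonists.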

[19] = qHTS assay for small molecule agonists of the antioxidant response element (ARE) signaling pathway measured by Nrf2-dependant transcriptional activity - cell viability counter screen (AID 720653; active = well fitted curve in the direction sought with a large enough effect in the repeat runs; an effect the other way counts as inactive or inconclusive; note: % is set by controls: 0 for no effect and ±100 for the full control effect); conditions: ARE-bla HepG2 viability, CellTiter-Glo ATP luminescence, 16 h; max response: stronger effect = lower value
How it was run: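 Cytotoxicity counter screen: intracellular ATP quantified by CellTiter-Glo luminescence in the same ARE-bla HepG2 plates, after 16 h compound exposure and a 2 h beta-lactamase substrate step.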

[20] = qHTS assay for cell viability of the p53RE-bla HCT-116 cell line (AID 743292); conditions: p53RE-bla HCT-116 viability, ATP luminescence, 16 h; series mostly up to 95 µM; note: % is set by controls: 0 for no effect and ±100 for the full control effect; nearly all actives have a fitted effect of over 55% in size
How it was run: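 CellSensor p53RE-bla HCT-116 cells (4,000/well) pre-incubated 5 h at 37 C, then exposed to compounds in DMSO for 16 h at 37 C. Viability read as ATP content by CellTiter-Glo luminescence after 30 min at room temperature.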

Chain of Peroxisome proliferator-activated receptor alpha (Homo sapiens) (Q07869 whole entry, looked up): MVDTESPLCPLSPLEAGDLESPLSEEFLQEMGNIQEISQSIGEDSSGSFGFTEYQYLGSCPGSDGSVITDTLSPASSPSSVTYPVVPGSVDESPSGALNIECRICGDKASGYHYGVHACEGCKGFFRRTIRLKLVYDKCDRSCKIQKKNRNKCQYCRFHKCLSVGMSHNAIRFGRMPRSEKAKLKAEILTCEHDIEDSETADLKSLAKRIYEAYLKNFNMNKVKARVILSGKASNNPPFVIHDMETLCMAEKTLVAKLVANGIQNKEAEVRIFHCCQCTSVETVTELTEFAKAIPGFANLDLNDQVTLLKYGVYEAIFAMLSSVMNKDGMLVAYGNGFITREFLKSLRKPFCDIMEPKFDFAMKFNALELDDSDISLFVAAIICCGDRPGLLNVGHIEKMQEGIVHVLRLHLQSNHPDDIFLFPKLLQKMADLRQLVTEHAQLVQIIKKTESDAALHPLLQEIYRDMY

Cc1cccnc1
inactive: Potency [1] > 92 µM | Potency [2] | Potency [3] | Potency [4] | Potency [5] | outcome [6] | outcome [7] | outcome [8] | Potency [9] | outcome [10] | outcome [11] | Potency [12] | Potency [13] | Potency [14] | Potency [15] | Potency [16] | Potency [17] | max response [18] -1.1% | max response [19] -3.56% | Potency [20]

CC(=O)OCc1ccc2c(c1)OCO2
inactive: Potency [1] > 92 µM | Potency [2] | Potency [3] | Potency [4] | Potency [5] | outcome [6] | outcome [7] | outcome [8] | Potency [9] | outcome [10] | outcome [11] | Potency [12] | Potency [13] | Potency [14] | Potency [15] | Potency [16] | Potency [17] | max response [18] -4.72% | max response [19] -6.13% | Potency [20]

CCC(Cl)CC(Cl)C(Cl)C(Cl)C(Cl)C(C)Cl (stereo not given)
inactive: Potency [1] > 92 µM | Potency [2] | Potency [3] | Potency [4] | Potency [5] | outcome [6] | outcome [7] | outcome [8] | Potency [9] | outcome [10] | outcome [11] | Potency [12] | Potency [13] | Potency [14] | Potency [15] | Potency [16] | Potency [17] | max response [18] -3.58% | max response [19] -9.68% | Potency [20]

CN(C)c1ccc(Cc2ccc(N(C)C)cc2)cc1
inactive: Potency [1] > 92 µM | Potency [2] | Potency [3] | Potency [4] | Potency [5] | outcome [6] | outcome [7] | outcome [8] | Potency [9] | outcome [10] | outcome [11] | Potency [12] | Potency [13] | Potency [14] | Potency [15] | Potency [16] | Potency [17] | max response [18] 1.98% and -1.9% | max response [19] -17.1% and 8.5% | Potency [20]

CC(=O)c1ccc(Cl)c(Cl)c1Cl
inactive: Potency [1] > 92 µM | Potency [2] | Potency [3] | Potency [4] | Potency [5] | outcome [6] | outcome [7] | outcome [8] | Potency [9] | outcome [10] | outcome [11] | Potency [12] | Potency [13] | Potency [14] | Potency [15] | Potency [16] | Potency [17] | max response [18] -0.114% | max response [19] 4.27% | Potency [20]

CC(C)S
inactive: Potency [1] > 92 µM | Potency [2] | Potency [3] | Potency [4] | Potency [5] | outcome [6] | outcome [7] | outcome [8] | Potency [9] | outcome [10] | outcome [11] | Potency [12] | Potency [13] | Potency [14] | Potency [15] | Potency [16] | Potency [17] | max response [18] -0.0008% | max response [19] 14.7% | Potency [20]
